Source: PubChem BioAssay (several laboratories)
Only some compounds are listed: those with a hit (about 4.9% of all), similar ones and a draw of the others.
tim10-1 inh = growth inhibitors of tim10-1 mutant yeast, primary screen, luminescence, uHTS | S. cerevisiae tim10-1 ts strain growth, BacTiter-Glo, 24 h | inhibition, % at 20 µM | 330,000 compounds, 2.2% hits;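 active = inhibition of at least 40%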;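 also: mutant grown at 25 °C; 0% = DMSO wells with yeast and 100% = wells holding no yeast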
NLRP3 yeast inh = NALP3 inflammasome inhibitors in reconstituted yeast, primary screen, luminescence, uHTS | inhibition, % at 10 µM | Yeast reconstituted NLRP3/ASC/caspase-1, beta-gal luminescence, 24 h | 330,000 compounds, 0.39% hits | AID 2825, 2010;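 active = inhibition of 50% or more; inactive = inhibition below 50%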;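 also: plate controls were induced DMSO wells for no effect and uninduced yeast grown without galactose for full effect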
tim23-1 inh = growth inhibitors of tim23-1 mutant yeast, primary screen, luminescence, uHTS; S. cerevisiae tim23-1 growth, BacTiter-Glo luminescence, 24 h; inhibition, % at 20 µM; 330,000 compounds, 1.3% hits; AID 463212, 2010;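 active = growth inhibition of the mutant yeast at or above 50%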;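 also: temperature-sensitive mutant grown at 25 °C; plate controls were DMSO-treated mutant yeast for no effect and medium wells lacking yeast for full effect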
TIM10 inh = growth inhibitors of isogenic TIM10 control yeast, primary screen, counter-screen for tim10-1 yeast inhibitor project, luminescence, uHTS; S. cerevisiae TIM10 strain growth, BacTiter-Glo luminescence, 24 h; 330,000 compounds, 1.4% hits; inhibition, % at 10 µM;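 active = inhibition of 40% or more at the single tested concentration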;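 also: wild-type TIM10 isogenic control strain grown at permissive 25 °C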
NALP1 inh = NALP1 inflammasome inhibitors in reconstituted yeast, colorimetric, S. cerevisiae, triplicate retest. 280,000 compounds, 0.61% hits. S. cerevisiae NALP1/ASC/caspase-1 growth, X-gal OD620, 72 h. AID 2071, 2009. inhibition, % at 10 µM; in the data active = inhibition mostly above about 24%, no sharp cut-off; inactive = mostly below about 32%
SKKanGAS inh = S. pyogenes SKKanGAS growth inhibitors in kanamycin, primary screen, streptokinase expression inhibitor project, SKKanGAS strain, BacTiter-Glo luminescence | 6 h | inhibition, % at 7.5 µM | 300,000 compounds, 1.3% hits | AID 1662, 2009;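 active = mean replicate score, as percent of positive control median, at least 50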;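 also: strain carries kanamycin resistance gene driven by streptokinase promoter and grows in 40 µg/ml kanamycin; loss of luminescence reflects streptokinase promoter inhibition or plain growth inhibition; 0% = median of DMSO wells and 100% = positive control at its reference dose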
tim10-1 conf = growth inhibitors of tim10-1 mutant yeast, confirmation, single concentration, luminescence, S. cerevisiae. shares compounds with tim10-1 inh. S. cerevisiae tim10-1 ts strain growth, BacTiter-Glo, 24 h. inhibition, % at 20 µM. 7,400 compounds, 56% hits. AID 463213, 2010;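 active = inhibition of yeast growth at or above a set limit in either of two repeat tests at 20 µM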;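 also: tim10-1 mutant grown at permissive 25 °C to find synthetic lethal compounds; 0% = DMSO yeast wells and 100% = medium wells without yeast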
tim10 confirm = growth inhibitors of wild-type TIM10 yeast, confirmation, counter-screen for tim10-1 synthetic lethality project, single concentration, luminescence, S. cerevisiae. shares compounds with TIM10 inh. S. cerevisiae tim10 strain growth, BacTiter-Glo luminescence, 24 h. 4,600 compounds, 63% hits. AID 463215, 2010. inhibition, % at 10 µM;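 active = inhibition of yeast growth at or above a set limit in either of two replicates at 10 µM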;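 also: this counterscreen used the strain with wild-type TIM10; 0% = yeast with DMSO and 100% = medium wells lacking yeast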
* marks the source's active call; other numbers are inactive results; ? = inconclusive; . = no result shown.

SMILES | tim10-1 inh | NLRP3 yeast inh | tim23-1 inh | TIM10 inh | NALP1 inh | SKKanGAS inh | tim10-1 conf | tim10 confirm
O=S(=O)(c1ccc(Br)s1)N1CCN(CCOc2ccccc2)CC1 | 15 | 42 | 45 | 16 | . | . | . | .
O=C(N/N=C\c1ccccc1OCc1ccccc1)c1ccco1 | 43* | 29 | 34 | 50* | 31 | -12 | 22 | 31*
COc1ccc(C(CC(=O)c2ccc(C)cc2)C(C#N)C#N)cc1OC (stereo not given) | 38 | 25 | 42 | 35 | 16 | -3 | . | .
CC(C)[C@@H]1CC[C@@H](C)c2c(-c3ccccc3)n[nH]c21 | 40* | 31 | 47 | 46* | -10 | 88* | 21 | 49*
Cc1ccc(C(OCC(O)CNCc2ccc(F)cc2)c2ccccc2)cc1 (stereo not given) | 64* | 33 | 40 | 68* | 22 | 7 | 74* | 61*
CC1CCCN(S(=O)(=O)c2ccc(C(=O)Nc3nnc(-c4ccccn4)o3)cc2)C1 (stereo not given) | 21 | -3 | 5 | 9 | 4 | 6 | . | .
CCOC(=O)c1c(NC(=O)CCN2CCOCC2)sc2c1CC(C)(C)OC2 | 42* | 10 | 29 | 12 | 8 | 3 | 25 | .
CCN(CC)CCN(C(=O)c1ccc(S(=O)(=O)N(C)C2CCCCC2)cc1)c1nc2ccc(OC)cc2s1 | 59* | 19 | 42 | 48* | 10 | 33 | 42* | 38*
Oc1ccccc1-c1nc(NCCN2CCOCC2)c2ccccc2n1 | 52* | 0 | 44 | 50* | 2 | -8 | 40* | 32*
COc1ccc(C(=O)COC(=O)COc2cc(C)cc(C)c2)cc1 | 12 | 10 | 13 | -1 | 7 | -2 | . | .
CC(C)NC(=S)N/N=C1\CCCCC1C1CCCCC1 (stereo not given) | 44* | 14 | 47 | 42* | 4 | ? | 32* | 29
Cc1cccc(NS(=O)(=O)c2ccc(C(=O)N3CCC3)cc2)c1C | 0 | 13 | -4 | 0 | . | -2 | . | .
O=C(NN=C(Cc1ccccc1)Cc1ccccc1)c1ccccc1F | 24 | -8 | 8 | 12 | -2 | -2 | . | .
COc1ccc(CC(C(=O)Nc2ccc(OC)cc2)c2nn[nH]n2)cc1 (stereo not given) | -5 | 19 | 5 | 11 | 7 | 5 | . | .
O=C(c1c[nH]c2ccccc12)C(O)C(c1ccccc1)N1CCOCC1 (stereo not given) | -5 | -8 | 8 | 0 | -7 | -1 | . | .
Cc1ccccc1NC(=O)c1cccc(NC(=O)c2ccccc2C(=O)O)c1 | 13 | 9 | 17 | 19 | . | 0 | . | .
C=CCNc1nc(-c2ccccn2)nnc1-c1ccccc1 | 49* | 3 | 4 | 46* | 10 | 6 | 41* | 25
C=C1CCC[C@]2(C)C[C@H]3OC(=O)C(CN(Cc4ccc(OC)c(OC)c4)CC(C)O)[C@H]3CC12 (stereo not given in full) | 43* | -34 | 42 | 44* | -25 | 1 | 40* | 46*
FC(F)Sc1ccc(NC(=S)NC2CCCC2)cc1 | 53* | 10 | 36 | 59* | 8 | 6 | 41* | 27
Cc1cccc(N2CCN(C(=O)c3ccc(N4CCCC4=O)cc3)CC2)c1C | 45* | 3 | 5 | 42* | -4 | -7 | 31* | 16
Cc1ccc2cccc(Oc3ncnc4scc(-c5ccc(Cl)cc5)c34)c2n1 | 34 | 27 | 32 | 4 | 49 | 14 | . | .
COCCCN1C(=O)c2ccc(C(=O)OCC(=O)N(CCC#N)c3cc(C)cc(C)c3)cc2C1=O | 17 | 16 | 14 | 4 | . | 24 | . | .
O=S(=O)(Nc1ccc2nc(-c3ccc(Br)o3)[nH]c2c1)c1ccccc1 | . | . | . | . | -15 | . | . | .
O=c1[nH]cnc(O)c1C(c1ccc(Br)cc1)c1c(O)nc[nH]c1=O | 11 | 5 | 14 | 5 | 10 | -9 | . | .
COc1ccc([C@H]2CC(=O)C=C(/C=C/c3ccc(C(F)(F)F)cc3)C2)cc1 | 14 | 15 | 30 | 15 | . | . | . | .
SMILES | tim10-1 inh | NLRP3 yeast inh | tim23-1 inh | TIM10 inh | NALP1 inh | SKKanGAS inh | tim10-1 conf | tim10 confirm
Cc1cc(C)c(S(=O)(=O)c2ccccc2)c(OC(=O)c2c(Cl)cccc2Cl)n1 | 26 | 26 | 35 | 31 | -28 | 5 | . | .
O=C(N/N=C/c1coc2ccccc2c1=O)c1ccccc1 | 1 | 1 | 22 | 19 | -9 | 0 | . | .
CN(C)C=Nc1ncc2c3ccccc3n(CCN(C)C)c2c1C#N | 51* | 6 | 44 | 76* | -10 | 5 | 64* | 75*
COc1ccc(C(=O)NCCCOC(C)C)cc1OC1CCN(C(C)=O)CC1 | 6 | 7 | 6 | 9 | 15 | -8 | . | .
Cc1ccc(NC(NC(=O)c2cccs2)C(Cl)(Cl)Cl)cc1C (stereo not given) | 54* | -4 | 30 | 58* | 16 | 11 | 44* | -16
O=C(O)CN1CCN(Cc2ccc(F)cc2)C1=O | -2 | 4 | 5 | 0 | 4 | -4 | . | .
CCC1CCCCN1S(=O)(=O)c1ccc(C(=O)N(CCCN(C)C)c2nc3cc4c(cc3s2)OCO4)cc1 (stereo not given) | 46* | 10 | 35 | 50* | 27 | 1 | 34* | 33*
Cc1cccc(-n2cc(CN(C)Cc3nccn3C)c(-c3cccc(F)c3)n2)c1 | 43* | 4 | 46 | 45* | 4 | 40 | 24 | 44*
CCc1ccc(-c2cc(C)no2)cc1S(=O)(=O)NCc1ccccc1OC | 41* | 7 | 30 | -5 | 12 | 0 | 7 | .
Cc1cccc(Cc2cnc(NC(=O)c3ccc(C)o3)s2)c1 | 55* | 24 | 48 | 45* | 3 | 77* | 40* | 48*
CCCCn1c(CCC)nc([N+](=O)[O-])c1Sc1ccc(Cl)cn1 | 44* | 1 | 47 | 49* | 3 | -4 | 40* | 42*
CNC(=O)CSc1nc2sccc2c(=O)n1-c1ccccc1 | 0 | 14 | -10 | 7 | 8 | 6 | . | .
Cc1ccc(C(=O)NC(C)C2CCCO2)o1 (stereo not given) | -2 | 14 | -3 | 7 | 9 | 9 | . | .
